# Laboratory results from PubChem BioAssay (Tox21).
# Inconclusive results are not listed. Unmarked numbers belong to inactive results. Active and inactive are the calls of the source. Calls follow the shape of the dose curve; as a rule, active = well fitted activation curve with a large enough effect in the repeat runs; inconclusive = weak or mixed curves; inactive = flat fitted curve, though single readings scatter.
# Target: Nuclear receptor subfamily 1 group I member 2 (Homo sapiens) (UniProt O75469)
# Assay: Human pregnane X receptor (PXR) activation by small molecules, qHTS assay (AID 1346985); also: nearly all actives have a fitted effect of over 40% in size
# Conditions: DPX-2 HepG2 CYP3A4-luciferase, 24 h; series mostly up to 38.3 µM; activation: at the top concentration
# From the text: National Center for Advancing Translational Sciences [NCATS]
# NIH Chemical Genomics Center [NCGC]
# U.S. Environmental Protection Agency [EPA]
# National Institutes of Environmental Health Sciences [NIEHS]
# National Toxicology Program [NTP]
# The Pregnane X receptor (PXR), a ligand activated nuclear receptor plays a critical role in the regulation of genes involved in drug metabolism and transporters. Activation of PXR may be involved in the unwanted adverse drug-drug interactions. […] Therefore, identification of compounds with the potential for PXR activation can be of importance in improving the efficacy of drugs with less toxicity and avoiding drug-drug interactions.
# DPX-2 (Puracyp, Inc.) cell lines, used for screening against human PXR activation has HepG2 cells co-transfected with a PXR response element and a luciferase construct containing CYP3A4 promoter. Increase in luciferase activity can be used to identify the compounds that activate the PXR pathway.
# DPX-2 cells were dispensed at 2,000 cells per well in 5uL of assay medium into white, solid-bottom 1536-well plates using a Multidrop Combi dispenser (Thermo Scientific). The assay plates were incubated at 37C for 5hr before transferring 23nL of test compounds dissolved in DMSO and positive control via Pintool station (Wako). The assay plates were incubated at 37C for 24hr. Then 5ul One-Glo assay reagent (Promega) was added to each plate by a Flying Reagent Dispenser (FRD, Aurora Discovery) and following 30 min incubation at room temperature, luciferase activity was quantified on a ViewLux plate reader (Perkin Elmer).
# % is scaled to controls: 0 for no effect and ±100 for the full control effect; potency is read from the fitted curve at half-maximal effect.
SMILES,activation,Potency
C[C@H](NCCc1ccc(O)cc1)[C@H](O)c1ccc(O)cc1,-0.901%,
COC1=C(OC)C(=O)C(C/C=C(\C)CC/C=C(\C)CC/C=C(\C)CC/C=C(\C)CC/C=C(\C)CC/C=C(\C)CC/C=C(\C)CC/C=C(\C)CC/C=C(\C)CCC=C(C)C)=C(C)C1=O,4.7%,
CC1CCCCN1CCCOC(=O)c1ccccc1 (stereo not given),17.8%,
CCc1ncnc2cc(OC)c(OC)cc12,5.37%,
CCCOC(=O)c1ccc(O)cc1,5.37%,
CC1(C)S[C@@H]2[C@H](N3C(=O)C(c4ccccc4)NC3(C)C)C(=O)N2[C@H]1C(=O)O (stereo not given in full),-2.7%,
CC1(C)S[C@@H]2[C@H](NC(=O)[C@@H](NC(=O)N3CCNC3=O)c3ccccc3)C(=O)N2[C@H]1C(=O)O,-1.55% [at 17.1 µM],
C[C@@H]1C(=O)NC2=Nc3cccc(Cl)c3CN21,3.77%,
CO/N=C(\C(=O)N[C@@H]1C(=O)N2C(C(=O)O)=C(C[N+]3(C)CCCC3)CS[C@H]12)c1csc(N)n1,-1.71%,
O=C(O)COc1ccc(C(=O)c2cccs2)c(Cl)c1Cl,,inactive
C[S+](C)CCC(N)C(=O)O (stereo not given),2.33%,
CO/N=C(\C(=O)N[C@@H]1C(=O)N2C(C(=O)[O-])=C(C[n+]3cccc4c3CCC4)CS[C@H]12)c1csc(N)n1,-9.07%,
Nc1nc(NC2CC2)c2ncn([C@@H]3C=C[C@@H](CO)C3)c2n1,,7.08 µM (active)
O=C(O)CCCC/C=C(\c1ccccc1)c1cccnc1,-8.31%,
O=c1[nH]c(=O)n([C@H]2C[C@H](O)[C@@H](CO)O2)cc1/C=C/Br,-5%,
CCC(O)c1ccccc1 (stereo not given),-2.71%,
CN(C/C=C/c1ccccc1)Cc1cccc2ccccc12,24.7%,
C=C1C(CCl)(CCl)C2(Cl)C(Cl)C(Cl)C1(Cl)C2(Cl)Cl (stereo not given),,15.8 µM (active)
NC(=O)C1c2ccccc2CCc2ccccc21,11.7%,
COc1c(O)cc2c(c1O)[C@@H]1O[C@H](CO)[C@@H](O)[C@H](O)[C@H]1OC2=O,1.43% [at 17.1 µM],

SMILES,activation,Potency
CN=C(N)NCCC[C@H](N)C(=O)O,6.89%,
CC(C)CCC[C@@H](C)[C@H]1CC[C@H]2[C@@H]3CC[C@@H]4C[C@H](O)CC[C@]4(C)[C@H]3CC[C@]12C,-4.19%,
CN(C)CCC(O)(c1ccccc1)c1ccccc1Cl (stereo not given),,15.8 µM (active)
CC(C)C[C@H](NC(=O)[C@@H](COC(C)(C)C)NC(=O)[C@H](Cc1ccc(O)cc1)NC(=O)[C@H](CO)NC(=O)[C@H](Cc1c[nH]c2ccccc12)NC(=O)[C@H](Cc1cnc[nH]1)NC(=O)[C@@H]1CCC(=O)N1)C(=O)N[C@@H](CCCN=C(N)N)C(=O)N1CCC[C@H]1C(=O)NNC(N)=O,-7.17%,
CCCCCCCCCCCCCCCC(=O)OC[C@H](COP(=O)([O-])OCC[N+](C)(C)C)OC(=O)CCCCCCCCCCCCCCC,-1.07%,
O=P(O)(O)CP(=O)(O)O,15.4%,
CCCCCCCCCCCCCCCCCCOCC(COP(=O)([O-])OCC[N+](C)(C)C)OC (stereo not given),-5.13%,
C(=C\c1ccncc1)/c1ccccc1,18.3%,
O=C1C2CC3CC1CC(O)(C3)C2,3.69%,
CCOc1cc(CC(=O)N[C@@H](CC(C)C)c2ccccc2N2CCCCC2)ccc1C(=O)O,11.7% [at 17.1 µM],
CC/C=C\C/C=C\C/C=C\C/C=C\C/C=C\CCCC(=O)O,-12.6%,
N=C(N)c1ccc(/C=C/c2ccc(C(=N)N)cc2O)cc1,-11.7%,
CC[C@H]1OC(=O)C[C@@H](O)[C@H](C)[C@@H](O[C@@H]2O[C@H](C)[C@@H](O[C@H]3C[C@@](C)(O)[C@@H](O)[C@H](C)O3)[C@H](N(C)C)[C@H]2O)[C@@H](CC=O)C[C@@H](C)C(=O)/C=C/C(C)=C/[C@@H]1CO[C@@H]1O[C@H](C)[C@@H](O)[C@@H](OC)[C@H]1OC,-1.37%,
COc1cc2c(cc1OC)[C@@H](Cc1cc(OC)c(OC)c(OC)c1)[N+](C)(CCCOC(=O)CC/C=C/CCC(=O)OCCC[N+]1(C)CCc3cc(OC)c(OC)cc3[C@H]1Cc1cc(OC)c(OC)c(OC)c1)CC2 (stereo not given in full),-0.855%,
NCCO/C=C/[C@H](N)C(=O)O,-6.93%,
CN[C@H](CC(C)C)C(=O)N[C@H]1C(=O)N[C@@H](CC(N)=O)C(=O)N[C@H]2C(=O)N[C@H]3C(=O)N[C@H](C(=O)N[C@@H](C(=O)O)c4cc(O)cc(O)c4-c4cc3ccc4O)[C@H](O)c3ccc(c(Cl)c3)Oc3cc2cc(c3O[C@@H]2O[C@H](CO)[C@@H](O)[C@H](O)[C@H]2O[C@H]2C[C@](C)(N)C(O)[C@H](C)O2)Oc2ccc(cc2Cl)[C@H]1O (stereo not given in full),-2.65%,
C=CC1=C(C(=O)O)N2C(=O)[C@@H](NC(=O)/C(=N/OCC(=O)O)c3csc(N)n3)[C@H]2SC1 (stereo in doubt),-10.1% [at 17.1 µM],
CN(C)CCc1c[nH]c2ccc(Cn3cncn3)cc12,-6.55%,
O=C1c2ccccc2CN2C(=O)c3ccccc3CN12,2.94%,
CNCC(=O)N[C@@H](CCCN=C(N)N)C(=O)N[C@H](C(=O)N[C@@H](Cc1ccc(O)cc1)C(=O)N[C@H](C(=O)N[C@@H](Cc1cnc[nH]1)C(=O)N1CCC[C@H]1C(=O)N[C@@H](C)C(=O)O)C(C)C)C(C)C,-3.29%,
